From the supplement of paper PMC9254222
The full ranking holds about 1,100 compounds; the median of “Renilla luciferase signal (cell health) relative to plate median” is about 0.97, and the highest 2% start at about 1.6. For the sample, the highest values were picked, then their nearest neighbours and some compounds at random.

System: HEK293T (UBE3A T485A transfected, BAR Wnt reporter)
Assay: Renilla luciferase signal (cell health) relative to plate median (fold (linear ratio)); higher = higher Renilla signal
Settings: 24 h
How it was run: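 Chemicals at 0.01–100 uM were left on transfected HEK293T cells for 24 h, after a four-hour wait following transfection. The cells held a BAR firefly luciferase Wnt reporter, TK-Renilla and an expression plasmid. Wnt activity, as the firefly/Renilla ratio from a Dual-Glo luciferase readout, and cell health, as raw Renilla, were median-centred within each plate. Results average four biological replicates.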

| SMILES | Renilla luciferase signal (concentration: 0.01 uM) | Renilla luciferase signal (concentration: 0.1 uM) | Renilla luciferase signal (concentration: 1 uM) | Renilla luciferase signal (concentration: 10 uM) | Renilla luciferase signal (concentration: 100 uM) |
| --- | --- | --- | --- | --- | --- |
| CCCN(CCC)c1c([N+](=O)[O-])cc(S(N)(=O)=O)cc1[N+](=O)[O-] [Oryzalin] | 1.08 | 0.918 | 0.931 | 0.876 | 0.99 |
| CCOC(=O)C(C)OC(=O)c1cc(Oc2ccc(C(F)(F)F)cc2Cl)ccc1[N+](=O)[O-] (centres undefined) [Lactofen] | 0.928 | 0.611 | 0.876 | 0.801 | 0.32 |
| CCC(C)C1OC2(C=CC1C)CC1CC(CC=C(C)C(OC3CC(OC)C(OC4CC(OC)C([NH2+]C)C(C)O4)C(C)O3)C(C)C=CC=C3COC4C(O)C(C)=CC(C(=O)O1)C34O)O2.O=C([O-])c1ccccc1 (centres undefined) [Emamectin benzoate] | 1.02 | 1.08 | 0.877 | 0.0929 | 0.0231 |
| CC1=NNC(=O)N(/N=C/c2cccnc2)C1 [Pymetrozine] | 0.89 | 0.911 | 0.966 | 0.97 | 1.45 |
| O=C1CCCO1 [4-Butyrolactone] | – | 0.916 | 0.91 | 0.928 | 1.07 |
| CCCCOC(=O)c1ccccc1C(=O)O [Monobutyl phthalate] | 0.968 | 0.862 | 0.73 | 1.21 | 2.17 |
| N=C(Nc1ccccc1)Nc1ccccc1 [1,3-Diphenylguanidine] | – | 1.03 | 0.989 | 0.895 | 0.887 |
| Brc1ccc(Oc2ccccc2)cc1 [p-Bromodiphenyl ether] | – | 0.896 | 0.914 | 0.837 | 0.987 |
| [N-]=[N+]=[N-].[Na+] [Sodium azide] | – | 1.11 | – | – | 1.29 |
| CN(C)C(=O)Nc1ccc(Cl)cc1 [Monuron] | – | 1.07 | 1.08 | 1.08 | 0.972 |
| CC(C)COC(=O)c1ccccc1C(=O)OCC(C)C [Diisobutyl phthalate] | – | 0.825 | 0.827 | 0.867 | 1.01 |
| Cc1nn(-c2cc(NS(C)(=O)=O)c(Cl)cc2Cl)c(=O)n1C(F)F [Sulfentrazone] | 1.01 | 1.05 | 0.889 | 1.04 | 1.21 |
| c1ccc(OP(Oc2ccccc2)Oc2ccccc2)cc1 [Triphenyl phosphite] | – | 1.06 | 1.18 | 1.24 | 1.16 |
| O=S1OCC2C(CO1)C1(Cl)C(Cl)=C(Cl)C2(Cl)C1(Cl)Cl (centres undefined) [Endosulfan] | 1.05 | 1.05 | 1.02 | 1.13 | 1.06 |
| CN(C)c1nc(=O)n(C2CCCCC2)c(=O)n1C [Hexazinone] | 0.842 | 0.839 | 0.85 | 0.916 | 1.2 |
| O=[N+]([O-])c1ccc(Oc2ccc(Cl)cc2Cl)cc1 [Nitrofen] | – | 1.06 | 1.17 | 1.05 | 1.69 |
| N#Cc1c(Cl)cccc1Cl [Dichlobenil] | 0.873 | 0.853 | 1.03 | 0.992 | 1.96 |
| COc1nn(CSP(=S)(OC)OC)c(=O)s1 [Methidathion] | 0.805 | 0.65 | 0.845 | 0.715 | 0.562 |
| Cc1ccc([N+](=O)[O-])cc1N [2-Methyl-5-nitroaniline] | – | 1.11 | 1.21 | 1.15 | 0.978 |
| O=C1C2CC=CCC2C(=O)N1SC(Cl)(Cl)Cl (centres undefined) [Captan] | 1.19 | 1.04 | 0.975 | 1.02 | 0.036 |
| Cc1cc(O)ccc1Cl [4-Chloro-3-methylphenol] | – | 0.999 | 1.09 | 0.977 | 1.06 |
| COc1nc(NC(C)C)nc(NC(C)C)n1 [Prometon] | 0.865 | 0.628 | 0.707 | 1.02 | 1.41 |

| SMILES | Renilla luciferase signal (concentration: 0.01 uM) | Renilla luciferase signal (concentration: 0.1 uM) | Renilla luciferase signal (concentration: 1 uM) | Renilla luciferase signal (concentration: 10 uM) | Renilla luciferase signal (concentration: 100 uM) |
| --- | --- | --- | --- | --- | --- |
| CCOc1ccc(C(C)(C)COCc2cccc(Oc3ccccc3)c2)cc1 [Etofenprox] | – | 1.01 | 1.12 | 0.95 | 1.14 |
| CC(Oc1cccc(Cl)c1)C(=O)O (centres undefined) [Cloprop] | 0.924 | 0.701 | 0.814 | 1.01 | 2.51 |
| COc1cccc(C(=O)NN(C(=O)c2cc(C)cc(C)c2)C(C)(C)C)c1C [Methoxyfenozide] | 1.37 | 1.1 | 1.05 | 1.04 | 0.685 |
| NCCO.O=C(O)c1nc(Cl)ccc1Cl [Clopyralid-olamine] | 1.41 | 1.18 | 1.06 | 1.2 | 1.53 |
| CC(C)(C)OOC(C)(C)C [Di-tert-butyl peroxide] | – | 1.07 | 0.922 | 1.09 | 1.12 |
| Clc1cc(Cl)c(Cl)cc1Cl [1,2,4,5-Tetrachlorobenzene] | – | 0.579 | 0.572 | 0.454 | 0.504 |
| O=C(O)C(Cl)(Cl)Cl [Trichloroacetic acid] | – | 0.932 | 1.09 | 1.11 | 1.35 |
| O=C1c2ccccc2C(=O)N1SC(Cl)(Cl)Cl [Folpet] | 1.08 | 1.03 | 1.08 | 1.17 | 0.0353 |
| CCCCC(CC)COC(=O)c1ccc(C(=O)OCC(CC)CCCC)c(C(=O)OCC(CC)CCCC)c1 (centres undefined) [Tris(2-ethylhexyl) trimellitate] | – | 0.879 | 0.991 | 0.972 | 1.2 |
| Nc1c(Cl)cc([N+](=O)[O-])cc1Cl [Dicloran] | 0.651 | 0.765 | 0.894 | 0.77 | 0.167 |
| C1=Cc2cccc3cccc1c23 [Acenaphthylene] | – | 0.739 | 0.666 | 0.684 | 0.683 |
| C#CC(C)(C)NC(=O)c1cc(Cl)cc(Cl)c1 [Propyzamide] | 1.38 | 1.2 | 1.12 | 1.09 | 1.72 |
| Nc1nc(N)nc(NC2CC2)n1 [Cyromazine] | 1.1 | 0.889 | 0.95 | 1.05 | 1.86 |
| CC(C)C1(C)N=C(c2ncccc2C(=O)O)NC1=O (centres undefined) [Imazapyr] | 0.822 | 0.714 | 0.895 | 0.959 | 1.42 |
| Cc1cnc(C2=NC(=O)C(C)(C(C)C)N2)c(C(=O)O)c1 (centres undefined) [Imazapic] | 1.11 | 1.17 | 1.18 | 1.14 | 1.72 |
| CCCSP(=O)(OCC)SCCC [Ethoprop] | 1.13 | 0.976 | 1.08 | 1.1 | 1.86 |
| CN1C2CC(OC(=O)C(CO)c3ccccc3)CC1C1OC12 (centres undefined) [Scopolamine] | 0.78 | 0.722 | 0.931 | 0.834 | 1.62 |
| CCOP(=S)(OCC)SCSP(=S)(OCC)OCC [Ethion] | – | 0.929 | 0.935 | 0.973 | 1.13 |
| Cc1ccc(N)cc1N [2,4-Diaminotoluene] | – | 1.12 | 1.22 | 1.09 | 1.45 |
| CS(=O)(=O)c1ccc(C(=O)C2C(=O)CCCC2=O)c([N+](=O)[O-])c1 [Mesotrione] | 0.834 | 0.808 | 0.956 | 1.03 | 1.39 |
| CCOC(=O)C(Cl)Cc1cc(-n2nc(C)n(C(F)F)c2=O)c(F)cc1Cl (centres undefined) [Carfentrazone-ethyl] | 0.995 | 1.11 | 0.895 | 0.956 | 1.9 |
| CC(C)CCCCCCCOC(=O)c1ccccc1C(=O)OCCCCCCCC(C)C | – | 1.21 | 1.01 | 1.1 | 1.26 |

| SMILES | Renilla luciferase signal (concentration: 0.01 uM) | Renilla luciferase signal (concentration: 0.1 uM) | Renilla luciferase signal (concentration: 1 uM) | Renilla luciferase signal (concentration: 10 uM) | Renilla luciferase signal (concentration: 100 uM) |
| --- | --- | --- | --- | --- | --- |
| Fc1ccc(Oc2ccnc3cc(Cl)cc(Cl)c23)cc1 [Quinoxyfen] | 0.918 | 0.865 | 0.93 | 1.03 | 0.994 |
| O=C(O)c1cc(Oc2ccc(C(F)(F)F)cc2Cl)ccc1[N+](=O)[O-] [Acifluorfen] | 1.17 | 1.25 | 0.942 | 1.02 | 1.67 |
| CC(O)CCO (centres undefined) [1,3-Butanediol] | – | 1.06 | 1.08 | 1.16 | 1.47 |
| O=S(=O)(O)C(F)(F)C(F)(F)C(F)(F)C(F)(F)C(F)(F)C(F)(F)C(F)(F)C(F)(F)F | 0.967 | 0.956 | 0.993 | 0.948 | 0.944 |
| CC(C)Oc1cccc(NC(=O)c2ccccc2C(F)(F)F)c1 [Flutolanil] | 0.958 | 0.913 | 0.934 | 0.913 | 1.07 |
| C1=CCCC=CCCC=CCC1 [1,5,9-Cyclododecatriene] | – | 0.691 | 0.775 | 0.813 | 1.02 |
| CNC(=S)[S-].O.O.O.[Na+] [Metam-sodium hydrate] | 1.32 | 1.02 | 1.07 | 1.06 | 1.67 |
| CN/C(=N\[N+](=O)[O-])NCc1cnc(Cl)s1 [Clothianidin] | 0.978 | 0.964 | 0.897 | 1.05 | 1.48 |
| Nc1ccc(Cl)cc1N [4-Chloro-1,2-diaminobenzene] | – | 1.05 | 0.965 | 0.612 | 0.0486 |
| Nc1c(Cl)c(Cl)nc(C(=O)O)c1Cl [Picloram] | 1.22 | 0.925 | 1.11 | 1.09 | 1.33 |
| CC(Oc1ccc(Cl)cc1Cl)C(=O)O (centres undefined) [Dichlorprop] | 0.843 | 0.959 | 0.959 | 1.04 | 1.6 |
| c1cc2ccc3cccc4ccc(c1)c2c34 [Pyrene] | – | 0.967 | 0.928 | 1.05 | 0.889 |
| CCC(C)Nc1c([N+](=O)[O-])cc(C(C)(C)C)cc1[N+](=O)[O-] (centres undefined) [Butralin] | 0.921 | 1.06 | 0.989 | 1.04 | 1.94 |
| CCOP(=O)(OCC)Oc1cc(C)nc(C(C)C)n1 [Diazoxon] | 1.03 | 0.822 | 0.982 | 0.982 | 1.37 |
| CNC(=O)Oc1cccc2c1OC(C)(C)C2 [Carbofuran] | – | 1.05 | 1.01 | 0.953 | 0.523 |
| CSC(=O)c1c(C(F)F)nc(C(F)(F)F)c(C(=O)SC)c1CC(C)C [Dithiopyr] | 0.664 | 0.813 | 0.927 | 0.835 | 1.14 |
| FC(F)C(F)(F)OCC(Cn1cncn1)c1ccc(Cl)cc1Cl (centres undefined) [Tetraconazole] | 1.01 | 1.09 | 0.957 | 0.997 | 0.0289 |
| [Cl-].[Cl-].[Hg+2] [Mercuric chloride] | – | 0.533 | 0.402 | 0.153 | 0.0217 |
| [N-]=[N+]=[N-].[Na+] [Sodium Azide] | 1.38 | – | 1.01 | 1.05 | – |
| CSC(C)(C)C=NO [Aldicarb oxime] | – | 1.13 | 1.06 | 1.24 | 1.09 |
| CCNc1nc(Cl)nc(NC(C)(C)C)n1 [Terbutylazine] | – | 0.934 | 1.02 | 0.978 | 0.981 |
